Measured values published in PubChem BioAssay (Tox21).
Where “and” joins values, the source holds several entries; their conditions need not be identical. Equal entries are not always repeated. Inconclusive results are not listed. Some compounds were tested as several samples or in several runs, with calls that do not always agree. Calls of active or inactive are those of the source. Unless noted, the call rests on the fitted dose curve; in most records, active means well fitted curve in the direction sought with a large enough effect in the repeat runs; inconclusive means weak or mixed curves; inactive means no such curve, though single readings can be large; an effect the other way counts as inactive or inconclusive.

Legend:
[1] = qHTS assay for small molecule agonists of the p53 signaling pathway (AID 651631; calls by dose curve; further: nearly all actives have a fitted effect of over 15% in size)
In short: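 Fluorescence intensity from cleaved LiveBLAzer B/G substrate (2 h, room temperature) served as the signal. Beforehand, HCT-116 reporter cells bearing p53 response elements were treated 16 h at 37 °C with DMSO-dissolved compounds.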

[2] = qHTS assay for small molecules that induce genotoxicity in human embryonic kidney cells expressing luciferase-tagged ATAD5 (AID 651632); further: nearly all actives have a fitted effect of over 15% in size
In short: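 HEK293T cells carrying a luciferase reporter tagged to ATAD5 were exposed to compound or DMSO vehicle for 16 hr at 37C, 5% CO2. Amplite was added, and after 30 min at room temperature luciferase activity was read as a marker of ATAD5 induction.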

[3] = qHTS assay for small molecule agonists of the p53 signaling pathway - cell viability (AID 651633; calls by dose curve; further: nearly all actives have a fitted effect of over 30% in size; further: potency means the concentration at half of the fitted maximal effect)
In short: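 Viability counter-read: CellTiter-Glo luminescence (30 min, room temperature) in the same p53RE-bla plates. These plates had been exposed to compounds for 16 h at 37 C.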

[4] = qHTS assay for small molecule disruptors of the mitochondrial membrane potential - cell viability (AID 720634; calls by dose curve;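 further: human HepG2 liver cancer cells; nearly all actives have a fitted effect of over 20% in size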)
In short: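 HepG2 cells seeded overnight at 37 C, then exposed to compound or DMSO for 1 hr at 37 C, 5% CO2. m-MPI dye added, then CellTiter-Glo for 30 min at room temperature; viability read as ATP luminescence.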

[5] = qHTS assay for small molecule disruptors of the mitochondrial membrane potential (AID 720635); further: potency means the concentration at half of the fitted maximal effect
In short: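 Mitochondrial membrane potential tracked with Mito-MPS dye, red aggregates (ex 540/em 590 nm) against green monomers (ex 490/em 535 nm). Compound treatment 1 hr at 37C, dye 30 min in HepG2.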

[6] = qHTS assay to test for compound auto fluorescence at 590 nm (red) in HepG2 cells (AID 720674)
In short: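 Red autofluorescence (Ex/Em 540/590 nm, Rose Bengal sodium equivalents) was measured in HepG2 cells, 2,000 per well in MEM plus 10% FBS, plated overnight at 37 C. Readings were taken 1 hr after adding 23 nL compound or DMSO, at 37 C and 5% CO2.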

[7] = qHTS assay to test for compound auto fluorescence at 535 nm (green) in HepG2 cells (AID 720675)
[8] = qHTS assay to test for compound auto fluorescence at 460 nm (blue) in HEK293 cells (AID 720678); further: potency means the concentration at half of the fitted maximal effect
In short: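 Measured: blue fluorescence (Ex 405/Em 460 nm) of compound-treated HEK293 cells, incubated overnight at 37C with 5% CO2 and scaled to triamterene equivalents.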

[9] = qHTS assay to test for compound auto fluorescence at 590 nm (red) in HEK293 cells (AID 720679)
In short: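 Using HEK293 cells at 2,000 per well, the screen added 23 nL of each compound after cell attachment and incubated overnight (37C, 5% CO2). The plate reader then captured red-label fluorescence, Ex/Em 540/590nm.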

[10] = qHTS assay to test for compound auto fluorescence at 535 nm (green) in HEK293 cells (AID 720680)
[11] = qHTS assay to test for compound auto fluorescence at 460 nm (blue) in HEK293 cell free culture (AID 720681); further: potency means the concentration at half of the fitted maximal effect
In short: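 Blue fluorescence (Ex 405/Em 460 nm, triamterene-equivalent) was read immediately after pin transfer of compound or DMSO into medium (DMEM, 10% FBS) without cells.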

[12] = qHTS assay to test for compound auto fluorescence at 535 nm (green) in HEK293 cell free culture (AID 720682)
In short: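 Intrinsic compound fluorescence is measured in culture medium containing 10% FBS, with excitation at 485 nm and detection at 535 nm, referenced to fluorescein.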

[13] = qHTS assay to test for compound auto fluorescence at 590 nm (red) in HEK293 cell free culture (AID 720683)
In short: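 Red-channel autofluorescence of compounds in culture medium (DMEM, 10% FBS), no cells, measured at 540/590 nm. Rose Bengal sodium is the reference fluorophore for equivalence.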

[14] = qHTS assay to test for compound auto fluorescence at 590 nm (red) in HepG2 cell free culture (AID 720684)
In short: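 Steps: dispense MEM/10% FBS medium, no cells; pin compound or DMSO vehicle; read red channel, Ex/Em 540/590 nm. Output given as Rose Bengal sodium equivalents.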

[15] = qHTS assay to test for compound auto fluorescence at 460 nm (blue) in HepG2 cell free culture (AID 720685); further: potency means the concentration at half of the fitted maximal effect
In short: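 Compound (23 nL) or DMSO pinned into cell-free MEM with 10% FBS; blue fluorescence read at 405/460 nm excitation/emission, expressed as auto-fluorescence equivalency to triamterene.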

[16] = qHTS assay to test for compound auto fluorescence at 535 nm (green) in HepG2 cell free culture (AID 720686)
[17] = qHTS assay to test for compound auto fluorescence at 460 nm (blue) in HepG2 cells (AID 720687); further: potency means the concentration at half of the fitted maximal effect
In short: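 Blue-channel autofluorescence (Ex/Em 405/460 nm, triamterene-equivalent) was measured after 1 hr compound exposure at 37 C, 5% CO2. Cells were HepG2, plated overnight at 37 C in MEM plus 10% FBS.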

[18] = molecular target: Glucocorticoid receptor (Homo sapiens) (UniProt P04150); assay: qHTS assay to identify small molecule agonists of the glucocorticoid receptor (GR) signaling pathway (AID 720691; active means well fitted activation curve with a large enough effect in the signal ratio in the repeat runs, not every such curve was filed as active; the % refers to the signal ratio; further: potency means the concentration at half of the fitted maximal effect); details: GR-bla HeLa, beta-lactamase reporter ratio, 18 h; activation: at 62.4 µM (top of the series)
In short: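 GR-bla HeLa cells (beta-lactamase reporter under glucocorticoid response element) were plated 4 h at 37 C/5% CO2, given compounds in DMSO, and incubated 18 h at 37 C. LiveBLAzer B/G FRET substrate was added for 2 h at room temperature, then fluorescence intensity read.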

[19] = molecular target: Glucocorticoid receptor (Homo sapiens) (UniProt P04150); assay: qHTS assay to identify small molecule antagonists of the glucocorticoid receptor (GR) signaling pathway (AID 720692; active means well fitted inhibition curve with a large enough effect in the signal ratio in the repeat runs, not every such curve was filed as active; the % refers to the signal ratio; further: potency means the concentration at half of the fitted maximal effect)
In short: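 GR-bla HeLa cells (beta-lactamase reporter under glucocorticoid response element) were pre-plated 4 h at 37 C, treated with compounds plus 5 nM dexamethasone (final) for 18 h, then read by LiveBLAzer B/G FRET fluorescence after 2 h.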

[20] = qHTS assay for small molecules that induce genotoxicity in human embryonic kidney cells expressing luciferase-tagged ATAD5 - cell viability (AID 651634; calls by dose curve; further: nearly all actives have a fitted effect of over 25% in size; further: potency means the concentration at half of the fitted maximal effect)
In short: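 HEK293T cells expressing luciferase-tagged ATAD5 were exposed to compound or DMSO for 15.5 hr at 37C, 5% CO2. Viability was then read as live-cell protease activity by CellTiter-Fluor fluorescence after 30 min at 37C.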

Measured: Potency
Tags describe the fitted curve by direction and shape or compound fluorescence and quenching.

Chain of Glucocorticoid receptor (Homo sapiens) (P04150 whole entry, looked up): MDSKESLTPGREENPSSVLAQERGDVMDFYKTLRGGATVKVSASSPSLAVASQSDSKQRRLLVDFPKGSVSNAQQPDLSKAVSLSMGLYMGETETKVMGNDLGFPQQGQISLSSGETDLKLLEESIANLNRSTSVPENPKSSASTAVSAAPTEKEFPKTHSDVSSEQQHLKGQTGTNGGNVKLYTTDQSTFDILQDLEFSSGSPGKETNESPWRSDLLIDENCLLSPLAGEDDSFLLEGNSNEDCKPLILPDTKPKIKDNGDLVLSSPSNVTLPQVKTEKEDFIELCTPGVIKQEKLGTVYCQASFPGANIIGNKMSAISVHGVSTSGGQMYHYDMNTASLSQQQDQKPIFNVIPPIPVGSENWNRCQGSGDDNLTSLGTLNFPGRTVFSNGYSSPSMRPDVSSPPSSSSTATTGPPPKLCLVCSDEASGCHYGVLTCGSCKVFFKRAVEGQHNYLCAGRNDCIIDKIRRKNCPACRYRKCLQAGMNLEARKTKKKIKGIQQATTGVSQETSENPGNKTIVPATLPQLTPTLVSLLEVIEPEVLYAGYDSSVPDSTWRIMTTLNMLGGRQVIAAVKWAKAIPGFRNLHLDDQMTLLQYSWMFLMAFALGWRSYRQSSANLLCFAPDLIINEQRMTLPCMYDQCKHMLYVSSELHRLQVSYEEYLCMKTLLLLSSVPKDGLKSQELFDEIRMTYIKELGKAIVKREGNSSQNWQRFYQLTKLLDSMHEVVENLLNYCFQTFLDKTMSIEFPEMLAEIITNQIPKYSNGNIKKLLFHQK

CCC[C@@H]1C[C@@H](C(=O)N[C@@H]([C@H]2O[C@H](SC)[C@H](OP(=O)(O)O)[C@@H](O)[C@H]2O)[C@H](C)Cl)N(C)C1
not listed: [20]
inactive: all other assays above

Cc1cc(=O)c(C(=O)N[C@@H](C(=O)N[C@@H]2C(=O)N3C(C(=O)O)=C(CSc4nnnn4C)CS[C@H]23)c2ccc(O)cc2)c[nH]1
not listed: [5] | [11] | [20]
inactive: all other assays above

CON=C1C[C@]2(C[C@@H]3C[C@@H](C/C=C(\C)C[C@@H](C)/C=C/C=C4\CO[C@@H]5[C@H](O)C(C)=C[C@@H](C(=O)O3)[C@]45O)O2)O[C@H](/C(C)=C/C(C)C)[C@H]1C
active: [3] 11.9 µM and 8.41 µM | [20] 11.9 µM and 8.41 µM | [5] 13.3 µM
not listed: [1] | [9] | [11] | [18] | [19]
inactive: all other assays above

CCCn1c(=O)[nH]c(=O)c2[nH]cnc21
not listed: [1] | [18] | [19]
inactive: all other assays above

CCC(NC(C)C)C(O)c1ccc(O)c(O)c1 (configuration not stated)
not listed: [1] | [18] | [19]
inactive: all other assays above

Nc1c(CC(=O)O)cccc1C(=O)c1ccccc1
not listed: [1] | [5] | [11]
inactive: all other assays above

CCSCC
not listed: [1] | [5]
inactive: all other assays above

SC1CCCCC1
active: [5] 50.5 µM
not listed: [1] | [19]
inactive: all other assays above

O=C1c2ccccc2-c2n[nH]c3cccc1c23
active: [5] 0.784 µM | [8] 12.6 µM [fluorescent] | [11] 14.1 µM | [15] 12.6 µM [fluorescent] | [17] 14.1 µM [fluorescent]
not listed: [1] | [9] | [18] | [19]
inactive: all other assays above

CN1CC[C@H](c2c(O)cc(O)c3c(=O)cc(-c4ccccc4Cl)oc23)[C@H](O)C1
active: [19] 0.674 µM
not listed: [1] | [5] | [18]
inactive: all other assays above

c1ccc2occc2c1
not listed: [1] | [5] | [9] | [18] | [19]
inactive: all other assays above

CC(=O)N[C@@H](C=O)[C@H](O)[C@H](O)[C@@H](O)CO
not listed: [1] | [5] | [18] | [19]
inactive: all other assays above

CC(C)(C)c1ccc2c(S(=O)(=O)O)c(C(C)(C)C)ccc2c1
not listed: [1] | [5]
inactive: all other assays above

C/C(=C(/CCO)SSCC1CCCO1)N(C=O)Cc1cnc(C)nc1N (configuration not stated)
inactive and 21.3 µM (active): [18]
not listed: [1] | [5] | [12]
inactive: all other assays above

NC(N)=NCCCCN=C(N)N
not listed: [1] | [11]
inactive: all other assays above

Oc1ccc(Cl)cc1C1CCCC1
active: [5] 3.86 µM
not listed: [1] | [4] | [18] | [19]
inactive: all other assays above

CC[C@@]1([C@@H]2O[C@@H]([C@H]3O[C@@](O)(CO)[C@H](C)C[C@@H]3C)C[C@@H]2C)CC[C@H]([C@]2(C)CC[C@]3(C[C@H](O)[C@@H](C)[C@@H]([C@@H](C)[C@@H](OC)[C@H](C)C(=O)O)O3)O2)O1 (stereo in doubt)
active: [20] 596 nM
not listed: [1] | [4] | [5] | [18] | [19]
inactive: all other assays above

C[C@H]1O[C@@H](O[C@H]2CC[C@@]3(C)[C@H](CC[C@@H]4[C@@H]3C[C@@H](O)[C@]3(C)[C@@H](C5=CC(=O)OC5)CC[C@]43O)C2)C[C@H](O)[C@@H]1O[C@H]1C[C@H](O)[C@H](O[C@H]2C[C@H](O)[C@H](O[C@@H]3O[C@H](CO)[C@@H](O)[C@H](O)[C@H]3O)[C@@H](C)O2)[C@@H](C)O1
active: [3] 168 nM | [20] 531 nM | [5] 1.68 µM
not listed: [1] | [19]
inactive: all other assays above

Cc1cc(N)c2ccccc2[n+]1CCCCCCCCCC[n+]1c(C)cc(N)c2ccccc21
not listed: [1] | [9] | [11] | [19]
inactive: all other assays above

C[N+](C)(C)CCOP(=O)(O)OP(=O)([O-])OC[C@H]1O[C@@H](n2ccc(N)nc2=O)[C@H](O)[C@@H]1O
not listed: [1] | [5] | [12]
inactive: all other assays above
